Test results: PubChem BioAssay (NCI)
This is part of a sample that, as a whole, favours compounds with a hit. Of some 83,000 tested, about 20% had one in any assay.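 Negative percent growth values reflect cell death: -40 means 40% of the cells present at the start died, and -100 means all died.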 Activity calls are given as the source filed them.

system: BT-549 breast; assay: NCI-60 one-dose screen, 48 h (100 = growth as untreated, 0 = no growth, -100 = all killed); settings: 10 µM unless noted
Procedure: Growth inhibition of the BT-549 human tumor cell line is measured as a screen for anti-cancer activity. Cells are grown in 96 well plates and exposed to the test compound for 48 hours. Compounds are tested at a single concentration, which is 10^-5 M for most compounds. The reported endpoint is percent growth (GI% or GIPRCNT), where numbers from 0 - 100% represent growth inhibition, and numbers from -100% - 0 represent cell death. For example, a value of 40 represents 60% growth inhibition. A value of 0 means no net growth occurred over the course of the experiment. A value of -40 indicates 40% of cells at the beginning of the experiment died by the end of the experiment. A value of -100 means all cells are dead at the end of the experiment.
NCI-60 Human Tumor Cell Lines Screen was performed using the standard one-dose NCI protocol, which is described in more detail at https://dtp.cancer.gov/discovery_development/nci-60/default.htm.
Compounds with GIPRCNT values below 10 were considered active. Activity score was based on GIPRCNT using the following formula: […]
Score is 0 for GIPRCNT values of 100 or above, 50 for GIPRCNT values of 0, and 100 for GIPRCNT values of -100.

| Compound | growth |
| --- | --- |
| Cc1ccc(-c2nc([P+](c3ccccc3)(c3ccccc3)c3ccccc3)c(N3C[C@H]4C[C@H](C3)c3cccc(=O)n3C4)o2)cc1 | 56.2% (inactive) |
| Cc1nn(-c2ccc(Br)cc2)c2nc3[nH]c(=O)[nH]c(=O)c3nc12 | 94.2% (inactive) |
| Clc1ccc2[nH]cc(-c3nc(-c4c[nH]c5ncccc45)cs3)c2c1 | 59.3% (inactive) |
| COc1cc2c(cc1-c1c(C)noc1C)ncc1nc(C3CCC(F)(F)CC3)n([C@@H](C)COC(F)F)c12 | 56.3% (inactive) |
| C=C(C)[C@@H]1CC[C@]2(CN)CC[C@]3(C)[C@H](CC[C@@H]4[C@@](C)(CCCN)[C@H](C(=C)C)CC[C@]43C)[C@@H]12 | 92.1% (inactive) |
| O=C1CNCCN1 | 100% (inactive) |
| Cc1ccc(NC2CC(=O)N(c3c(C)cc(C)cc3C)C2=O)c(C)c1 (stereo not given) | 113% (inactive) |
| CCN1CCN(C(=O)[C@@]2(C)CC[C@]3(C)CC[C@]4(C)C(=CC(=O)[C@@H]5[C@@]6(C)CC[C@H](OC7C[C@@H](O)[C@@H](O)C(C)O7)C(C)(C)[C@@H]6CC[C@]54C)[C@@H]3C2)CC1 (stereo not given in full) | 87.1% (inactive) |
| O=C1C=C(C(O)c2ccc(O)cc2)C(=O)c2ccccc21 (stereo not given) | 88.1% (inactive) |
| Cc1cc(N2CCOCC2)nc(N(CCCNc2ccnc3cc(Cl)ccc23)Cc2ccco2)n1 | 37.8% (inactive) |
| C#Cc1cccc(NC(=O)C2CCCN(C(=O)CCl)C2)c1 (stereo not given) | 55.1% [8.25 µM] (inactive) |
| COc1cc(-c2cc(-c3nc4ccccc4[nH]3)[nH]n2)cc(OC)c1OC | 36.4% (inactive) |
| Cc1ccnc2c(OCc3ccccc3)cccc12 | 101% (inactive) |
| COc1ccc(/C=C/C(=O)NCC(C)O)cc1 (stereo not given) | 97.6% (inactive) |
| O=C1CCCC=CC[C@H]2C=C(Cl)C(=O)C2=CC[C@H](CCCCC(F)(F)F)OC(=O)CCCC=CC[C@H]2C=C(Cl)C(=O)C2=CC[C@H](CCCCC(F)(F)F)OC(=O)CCCC=CC[C@H]2C=C(Cl)C(=O)C2=CC[C@H](CCCCC(F)(F)F)O1 | 78.5% [6.25 µM] (inactive) |
| COc1ccc(-c2nc(SCC(=O)Nc3ccc(C(C)=O)cc3)[nH]c(=O)c2C#N)cc1 | 82.2% (inactive) |
| CC(=O)O[C@H]1CC[C@]2(C)[C@H]3CC=C4[C@@H]5[C@H](C)[C@@H](C)CC[C@]5(C(=O)NCCNCCNCCN)CC[C@@]4(C)[C@]3(C)CC[C@H]2C1(C)C | 93.7% (inactive) |
| CC(C)(C)CC(C)(C)c1ccc(OCCOCC[N+](C)(C)CC(=O)[O-])cc1 | 125% (inactive) |
| C=C1C(=O)O[C@H]2[C@H]1CC/C(COC(=O)NCc1c[nH]c3ccccc13)=C\CC[C@@]1(C)O[C@@H]21 | 50.7% (inactive) |
| COC(=O)CCCCCn1c2ccccc2c2c3c(c4c5ccccc5[nH]c4c21)C(=O)N(O)C3=O | 59% (inactive) |

| Compound | growth |
| --- | --- |
| O=C(CI)Nc1ccc(O)c2ccccc12 | 44.1% (inactive) |
| COc1cccc(-c2nn(-c3ccccc3)cc2-c2ccnc(NCCCO)c2)c1 | 55.2% (inactive) |
| CNC(=O)c1cc(Oc2ccc3nc(NC(=O)Nc4ccc(Cl)cc4)sc3c2)ccn1 | 102% (inactive) |
| CN(C)c1ccc(-c2ccc(-c3ccc(C(=N)N)c(F)c3)s2)cc1 | 95.7% (inactive) |
| Cc1cc(N(CCCNc2ccnc3cc(Cl)ccc23)Cc2ccco2)nc(N2CCOCC2)n1 | 58.4% (inactive) |
| C/C(Cc1ccc(Cl)cc1)=C(/c1ccc(Cl)cc1)c1ccc(OCCN2CCCC2)cc1 | 99.2% (inactive) |
| CC1(C)C(=O)/C(=C\c2ccco2)C[C@]2(C)[C@H]3CC[C@@H]4[C@@H](C(=O)/C=C/c5ccco5)CC[C@@]4(C)[C@]3(C)CC[C@@H]12 | 95.7% (inactive) |
| Clc1ccccc1-c1nc(Nc2nc3ccccc3s2)nc(C(Cl)(Cl)Cl)n1 | 84.2% (inactive) |
| CC(Cc1ccco1)C(=O)NC(N)=O (stereo not given) | 106% (inactive) |
| COC(=O)[C@]12CC[C@@H](C)[C@H](C)[C@@H]1C1=CC[C@@H]3[C@@]4(C)C[C@@H](O)OC[C@](C)(C=O)C4C(=O)C[C@@]3(C)[C@]1(C)CC2 (stereo not given in full) | -10.1% (active) |
| O=C(/C=C/c1cccc(O)c1)c1ccccc1O | 85.2% (inactive) |
| COc1cccc(-c2nn(-c3ccccc3)cc2-c2ccnc(NCCCNS(=O)(=O)c3ccc(C(F)(F)F)cc3)c2)c1 | 36.6% (inactive) |
| COC(=O)[C@@H]1[C@H]2C[C@H]3c4[nH]c5cc(OC)ccc5c4CCN3C[C@@H]2C[C@H](OC(=O)/C=C/c2ccnc(OC)c2)[C@H]1OC | 81.2% (inactive) |
| Nc1nc2c3ccncc3cc(-c3cccc(Cl)c3)c2c2cnccc12 | 37% (inactive) |
| Cc1c(C)c2c(c(C)c1NC(=O)CCCCCCC(=O)O)CCC(C)(CCCC(C)CCCC(C)CCCC(C)C)O2 (stereo not given) | 60.3% (inactive) |
| Nc1nc(Br)nc2c1ncn2C1CC(O)C(CO)O1 (stereo not given) | 50.1% (inactive) |
| C/C(=N\Nc1cc(C)c2ccccc2n1)c1ccccn1 | 24.1% (inactive) |
| N#CC1c2ccccc2-c2ccccc2N1C(=O)c1ccccc1 (stereo not given) | 21.5% (inactive) |
| CN1CCN(c2nc(-c3cccc4ccccc34)nc3sc4c(c23)CCCCCC4)CC1 | 91.9% (inactive) |
| COc1cc(-c2cc(-c3nc4ccc(F)cc4[nH]3)[nH]n2)cc(OC)c1OC | 6.58% (active) |
